Consider 6 substances from publication PMC11024108.

Chain of Peptidyl-prolyl cis-trans isomerase F, mitochondrial, P30405 (P30405 whole entry): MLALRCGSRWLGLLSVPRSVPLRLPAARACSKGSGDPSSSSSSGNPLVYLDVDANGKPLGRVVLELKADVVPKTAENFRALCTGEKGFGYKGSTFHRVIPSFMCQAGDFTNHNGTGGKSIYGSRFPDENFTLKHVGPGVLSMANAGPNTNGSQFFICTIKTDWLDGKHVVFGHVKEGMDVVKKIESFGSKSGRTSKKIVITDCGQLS
Chain of Succinate dehydrogenase [ubiquinone] flavoprotein subunit, mitochondrial, P31040 (P31040 whole entry): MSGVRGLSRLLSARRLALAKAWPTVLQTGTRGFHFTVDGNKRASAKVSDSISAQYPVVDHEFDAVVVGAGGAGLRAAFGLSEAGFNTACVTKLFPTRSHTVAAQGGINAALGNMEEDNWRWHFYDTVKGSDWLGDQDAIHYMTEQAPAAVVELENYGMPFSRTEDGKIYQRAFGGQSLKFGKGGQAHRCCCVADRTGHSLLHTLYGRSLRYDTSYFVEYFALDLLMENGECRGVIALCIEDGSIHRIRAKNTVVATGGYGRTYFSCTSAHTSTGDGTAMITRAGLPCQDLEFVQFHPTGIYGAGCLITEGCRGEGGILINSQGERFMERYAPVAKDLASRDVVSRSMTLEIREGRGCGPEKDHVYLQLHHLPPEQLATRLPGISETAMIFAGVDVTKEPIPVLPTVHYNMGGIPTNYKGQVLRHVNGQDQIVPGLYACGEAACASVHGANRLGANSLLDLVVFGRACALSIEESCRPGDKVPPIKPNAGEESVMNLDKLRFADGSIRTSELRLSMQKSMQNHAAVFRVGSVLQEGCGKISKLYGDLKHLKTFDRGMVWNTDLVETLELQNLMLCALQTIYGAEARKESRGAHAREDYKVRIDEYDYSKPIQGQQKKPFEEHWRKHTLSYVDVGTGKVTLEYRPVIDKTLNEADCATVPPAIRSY

This assay addresses Malate dehydrogenase, mitochondrial (UniProt P40926). As to the kind of experiment: cross-link between two proteins; cross-linking mass spectrometry.
With “Succinate dehydrogenase [ubiquinone] flavoprotein subunit, mitochondrial, P31040”, the “listed as a hit” value is listed as “yes”. As to “Glutathione reductase, mitochondrial, P00390”, the “listed as a hit” value is reported as “yes”.

For “Aldehyde dehydrogenase, mitochondrial, P05091”, the “listed as a hit” value is on record as “yes”. As for “Dihydrolipoyl dehydrogenase, mitochondrial, P09622”, the “listed as a hit” value was “yes”. In the case of “Peptidyl-prolyl cis-trans isomerase F, mitochondrial, P30405”, the “listed as a hit” value is “yes”.

For the substance “Aldehyde dehydrogenase family 1 member B1, mitochondrial, P30837”, the “listed as a hit” value is reported as “yes”.
